Shiga toxin inh: Shiga toxin inhibition | Vero cells, Shiga toxin protein synthesis inhibition reporter | inhibition, % at 38.7 µM | actives 9.2% (n = 290,000) | AID 2315; in the data active means inhibition mostly above about 28%, no sharp cut-off; inactive means mostly below about 43%
TbPYK inhibitor: blocks Trypanosoma brucei pyruvate kinase; TbPYK enzyme, Kinase-Glo Plus ATP luminescence, 45 min; Potency, µM (highest dose often 76.8 µM), actives largely listed as inhibitors; actives 0.12% (n = 410,000); AID 624173; further: nearly all actives have a fitted effect of over 50% in size
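Enzyme and substrate buffer are dispensed first and compound is pin-transferred. ADP at 130 uM final then starts the reaction, which runs 45 min at room temperature. Detection reagent is added for 10 min before luminescence is imaged.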
FBPA Giardia inh: inhibitors of Giardia lamblia fructose-1,6-bisphosphate aldolase | A8B2U2 | purified Giardia FBPA | Potency, µM (highest dose often 59.6 µM), usual class: inhibitors | actives 0.71% (n = 290,000); further: nearly all actives have a fitted effect of over 55% in size
Target sequence (A8B2U2 whole entry, looked up): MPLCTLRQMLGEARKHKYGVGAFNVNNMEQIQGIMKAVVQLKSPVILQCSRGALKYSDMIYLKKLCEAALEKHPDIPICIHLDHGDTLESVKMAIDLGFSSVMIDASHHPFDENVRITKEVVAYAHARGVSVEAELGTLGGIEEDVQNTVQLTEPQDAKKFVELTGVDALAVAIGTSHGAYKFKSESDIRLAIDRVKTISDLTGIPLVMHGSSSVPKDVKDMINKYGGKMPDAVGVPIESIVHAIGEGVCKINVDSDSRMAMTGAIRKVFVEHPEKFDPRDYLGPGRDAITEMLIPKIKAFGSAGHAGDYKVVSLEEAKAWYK
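40 nM FBPA preincubated 10 min at RT with compound (up to 57.5 uM final), then substrate plus GAPDH/TPI/NAD/arsenate coupling and diaphorase/resazurin added. Fluorescence read after 20 min at RT, 525/598 nm.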
LmPK inh: blocks Leishmania mexicana pyruvate kinase activity; purified LmPK, Kinase-Glo ATP luminescence, 1 h; Potency, µM (titrated, usually from 57.5 µM), hits mostly inhibitors; actives 0.37% (n = 290,000); AID 1721
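ATP generated from ADP (0.1 mM) and PEP (0.5 mM) by 0.1 nM LmPK over 1 h at room temperature (pH 7.2 imidazole buffer) was detected by coupled luciferase luminescence. Values were normalized to uninhibited and no-enzyme wells.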
RE007 growth inh: less growth of the S. pombe RE007 Vpr strain; S. pombe RE007 Vpr strain, BacTiter-Glo ATP luminescence, 24 h; Potency, µM (top dose mostly 92.2 µM), hits mostly inhibitors; AID 651644; actives 0.21% (n = 360,000); active means well fitted falling curve with a large enough effect; inconclusive means small, poorly fitted or top-dose-only effect; inactive means no such curve, though single readings can be large or run the other way; further: nearly all actives have a fitted effect of over 50% in size
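Fission yeast strain RE007, carrying one chromosomally integrated HIV-1 vpr copy, was seeded at OD 0.01 in PMG+AL medium with 23 nL pinned compound. After 24 h at 30 °C and 99% humidity, viability was read by BacTiter-Glo luminescence.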
Cycloheximide cs: affects cycloheximide protein synthesis inhibition readout, counter-screen. cell reporter, cycloheximide protein synthesis inhibition counterscreen. max response, %. actives 12% (n = 300,000). AID 2314; in the data active means max response mostly above about 13%, no sharp cut-off; inactive means mostly below about 14%; further: read at 38.3 µM for the half of the compounds with a filed dose
Numbers stand for hits; 0 = inactive; ? = inconclusive; - = no result shown; [ ] = dose if it differs, or a comment. The full list was thinned out, with hits kept by preference. Unless noted, the call rests on the fitted dose curve; in most records, active means well fitted curve in the direction sought with a large enough effect; inconclusive means small, poorly fitted or top-dose-only effect, or another doubt; inactive means no such curve, though single readings can be large; an effect the other way counts as inactive or inconclusive.

SMILES	Shiga toxin inh	TbPYK inhibitor	FBPA Giardia inh	LmPK inh	RE007 growth inh	Cycloheximide cs
CCOc1ccc2nc(/N=C/c3c(C)[nH]n(-c4ccccc4)c3=O)sc2c1	61	0	0	0	?	30
C/C(=N\NC1=NCCN1)c1ccc(N)c([N+](=O)[O-])c1	0	0	0	0	0	12
S=C(c1ccc(-c2ccc(Cl)cc2)o1)N1CCCCC1	95.5	0	0	0	0	39.1
Cc1c([N+](=O)[O-])cc(C(=O)Nc2ccc(NC(=O)c3ccco3)cc2)cc1[N+](=O)[O-]	0	0	0	0	0	0
COc1cc(OC)c2c(=O)cc(-c3ccccc3)oc2c1	109	0	0	0	0	38
CCn1c(C(=O)N2CCCC(C(=O)N3CCN(c4cc(C)ccc4C)CC3)C2)cc2sccc21 (configuration not stated)	-	0	-	-	-	-
Cc1cc(=O)oc(C)c1C(=O)OCC(=O)c1ccccc1	0	0	0	0	0	30
CCOCC(=O)Nc1ccc(-c2cn3c(C)csc3n2)cc1	-	0	-	-	-	-
CCCc1cc(=O)[nH]c(SCC(=O)c2ccc3c(c2)OCCO3)n1	0	0	0	0	0	0
CC(C)CCN1CC(C(=O)NCCC2=CCCCC2)CC1=O (configuration not stated)	66	0	0	0	0	21
COc1cccc(-c2nc3c(c(SCc4ccccc4)n2)Cc2c(CO)cnc(C)c2O3)c1	-	0	-	-	-	-
CC(=O)COC(=O)c1ccc2noc(-c3ccccc3)c2c1	59	0	0	0	0	14
O=c1ncn2nc(Sc3ccc(F)cc3F)ccc2c1-c1c(Cl)cccc1Cl	-	0	-	-	-	-
CO/N=C1/CC2(CC3CC(C/C=C(/C)CC(C)/C=C\C=C4\COC5C(O)C(C)=CC(C(=O)O3)C45O)O2)OC(/C(C)=C/C(C)C)C1C (configuration not stated)	-	0	-	-	-	-
CCOc1ccc(CNc2nnnn2C)cc1	-	0	0	0	0	0
O=[N+]([O-])c1ccc(NC(=S)NCCc2ccc(F)cc2)cc1	0	0	0	0	0	0
CCCc1cc(C(=O)Nc2cc(OC)ccc2OC)cs1	30	0	0	0	0	18
CCC1=C2CC[C@H]3C(=O)N(CC)C(=O)[C@H]3[C@H]2[C@@]2(C)C(=NCC(=O)OC)OC(=O)N2C1=O	-	-	0	-	-	-
Cc1oc2c(c(C)cc3oc(=O)c(CC(=O)NCCc4ccccc4F)c(C)c32)c1C	-	0	-	-	-	-
O=C(Nc1ccc(F)cc1)c1ccc2nsnc2c1	64.3	0	0	0	0	45.7
O=C(NNc1c2ccccc2nc2ccccc12)c1ccc(O)cc1	0	0	0	0	0	24
O=C(c1ccc2c(c1)N(Cc1cccc(Cl)c1)C(=O)c1ccccc1S2=O)N1CCN(c2cccc(C(F)(F)F)c2)CC1 (configuration not stated)	-	0	-	-	-	-
Cc1ccc(Oc2ccc(Cl)cc2N)cc1	100	0	0	0	0	38
O=C(NCCCN1CCCCC1)c1cc(Sc2ccc(Cl)cc2)nc2ccccc12	-	0	-	-	-	-
CCOc1ccc(NC(=O)c2sc3ccccc3c2Cl)cc1	-	0	-	-	-	-
SMILES	Shiga toxin inh	TbPYK inhibitor	FBPA Giardia inh	LmPK inh	RE007 growth inh	Cycloheximide cs
CC1CC2(C)Oc3ccccc3C3OCC1(COC(=O)Nc1ccccc1)C(C)C32 (configuration not stated)	-	-	0	-	-	-
CC(C)n1cc(/C=N/Nc2ccc(Cl)c(C(=O)O)c2)c2ccccc21	-	-	0	0	-	48.5
CCc1cc(C(=O)Nc2ncccc2O)sc1C	55	0	0	0	?	37
CCOC(=O)C1CCN(c2ncnc3c(C)csc23)CC1	67	0	0	0	0	48
CC(=O)c1cccc(NC(=O)NCCc2c[nH]c3ccccc23)c1	0	0	0	0	0	12.0
Cc1ccc(NCc2ccc([N+](=O)[O-])s2)cc1	49.0	0	0	0	?	25.3
CN(C)CCCN(C(=O)c1ccc(Br)s1)c1nc2cc3c(cc2s1)OCCO3	-	0	-	-	0	-
O=C(Nc1cccc(-c2nc3cccnc3s2)c1)c1cccc(Br)c1	-	0	-	-	-	-
Cc1ccc(NC(=O)c2c3c(nc4ccccc24)CCC3)cc1S(=O)(=O)N(C)C	50	0	0	0	0	37
O=C(NCc1ccccn1)Nc1ccccc1F	49	0	0	0	0	21
COc1ccc(O[C@H]2C=C[C@@H](c3ccccc3)O[C@H]2COC(=O)CC/C(C)=N/O[C@@H]2O[C@H](COC(C)=O)[C@H](OC(C)=O)[C@H](OC(C)=O)[C@H]2OC(C)=O)cc1	-	-	0[12.9 µM]	-	-	-
COc1cccc2cc(NC(=O)C3CCCCC3)c(=O)oc12	0	0	0	0	0	16
CSc1nnc(-c2ccc([N+](=O)[O-])cc2)o1	0	0	0	0	0	0
Cc1cc(NC(=O)c2cnn3c(C(F)F)cc(C4CC4)nc23)no1	0	0	0	0	0	0
O=C(CCN1C(=O)/C(=C/c2ccccc2F)SC1=S)NCCc1ccc(O)cc1	0	0	-	0	0	0
CC(C)CN1CCC(=O)N([C@H](CSc2ccc(Br)cc2)Cc2ccccc2)CC1	0	0	0	0	0	0
CC1CCCN(c2ncnc3c2cnn3-c2ccc(Cl)cc2)C1 (configuration not stated)	59.5	0	0	0	0	61.8
CC1=NN(C(N)=S)C(=O)C1N=Nc1ccc(F)cc1 (configuration not stated)	65.7	0	0	0	0	25.2
CCOC(=O)c1ccc(N/C=C2\CCCCC2=O)cc1	48.4	0	0	0	0	25.0
Cc1ccc(C(C)C)c(OCc2ccc(C(=O)N/N=C/c3ccc(C(=O)O)cc3)cc2)c1	0	0	0	0	0	11.3
CCc1ccc(C(=O)Nn2cnc3ccccc3c2=O)cc1	109	0	0	0	0	54
COc1ccc(SCC(Cc2ccccc2)N2CCN(CC(C)C)CCC2=O)cc1 (configuration not stated)	53	-	0	-	-	30
Nc1ccc2c(c1)Oc1ccccc1C=C2	0	0	0	0	0	0
COc1cc(NC(=O)CSc2nc3nc(C)c(Cc4ccccc4Cl)c(C)n3n2)cc(OC)c1	-	0	-	-	-	-
Cc1ccc(NC(=O)c2ccc3ccccc3n2)cc1S(=O)(=O)N(C)C	79	0	0	0	0	27
COc1ccc(CCNC(=O)CSc2nnnn2-c2cccc(C(C)=O)c2)cc1OC	-	0	-	-	-	-
COc1ccc(CNc2nc(-c3cccnc3)nn2C(=O)c2cccs2)cc1	0	0	0	0	0	29
CNS(=O)(=O)c1cn(CC(=O)N2CCN(c3ccccc3OC)CC2)cc1S(=O)(=O)NC	-	0[15.4 µM]	-	-	-	-
CC[C@H](C)[C@H](NC(=O)[C@H](CC(=O)O)NC(=O)[C@H](CC(C)C)NC(=O)[C@H](Cc1cnc[nH]1)NC(=O)[C@H](C)NC(=O)[C@H](Cc1ccccc1)NC(=O)[C@H](Cc1ccc(O)cc1)NC(=O)[C@@H](NC(=O)[C@H](C)NC(=O)[C@H](CCC(=O)O)NC(=O)[C@H](CCC(=O)O)NC(=O)[C@H](CC(=O)O)NC(=O)CCC(=O)O)C(C)C)C(=O)N[C@H](C(=O)N[C@@H](Cc1c[nH]c2ccccc12)C(=O)O)[C@@H](C)CC	0	-	0	-	-	0
Cc1ccc(CNC(=O)Cn2c(=O)cc(-c3ccccc3)c3c(C)nn(C)c32)cc1	-	0	-	-	-	-

Screens from PubChem.
